High-throughput results deposited in PubChem by National Center for Advancing Translational Sciences (NCATS).
Hits are enriched below; roughly 11% of the tested compounds scored in any of these assays.
HTT aggregate: inhibitors of mutant huntingtin aggregate formation in PC12 cells | AID 1688 | PC12 HttQ103-GFP aggregates, Acumen cytometry, 40 h | 220,000 tested, 1.1% active | Potency, µM (highest dose often 46.1 µM), for the others: at the highest dose activity change, negative = inhibition, most hits filed as inhibitors; further: potency means the concentration at half of the fitted maximal effect; on the % scale 0 is the no-effect control and ±100 the full control effect; nearly all actives have a fitted effect of over 60% in size
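Multiplexed with ATP-based cell death, this channel scores GFP aggregates in PC12 cells expressing inducible HTTex1-Q103-GFP. Induction used 100 nM tebufenozide; compounds were tested in concentration series.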
HTT cytoprotect: cytoprotection in Huntington HTT-Q103 PC12 cell model | Potency, µM (top dose mostly 56.4 µM), for inactives: cytoprotection (ATP increase), actives largely listed as activators | PC12 HTT-Q103 induced, cytoprotection, ATP luminescence, 40 h | 230,000 tested, 0.14% active; further: potency means the concentration at half of the fitted maximal effect; % of control where 0% means no effect; nearly all actives have a fitted effect of over 45% in size
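Readout: ATPlite luminescence (ATP level). Model: stable PC12, inducible Htt exon1 Q103-GFP. Inducer: tebufenozide, 100 nM final. Compounds: dose series. No G418 in medium.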
ALDH1A1 inh: blocks purified human ALDH1A1 activity | Purified ALDH1A1, NADH fluorescence, propionaldehyde substrate | 220,000 tested, 7.3% active | Potency, µM (top dose mostly 75.3 µM), for the others: top-dose activity, negative = inhibition, hits mostly inhibitors | P00352; active means well fitted inhibition curve with a large enough effect, not every such curve was filed as active; inconclusive means small, poorly fitted or top-dose-only effect, or another doubt; inactive means no such curve, though single readings can be large or run the other way;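 further: potency means the concentration at half of the fitted maximal effect; plate controls were no enzyme wells and a reference inhibitor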
GoLoco inh red: blocks human Gai1 binding to RGS12 GoLoco peptide, red readout | P63096 | Gai1:RGS12 GoLoco peptide FP, rhodamine, 10 min | Potency, µM (highest dose often 61.6 µM), inactives show at the top dose activity, negative = inhibition, most hits filed as inhibitors | 230,000 tested, 0.44% active | AID 880; active means well fitted inhibition curve with a large enough effect, not every such curve was filed as active; inactive means no such curve, though single readings can be large or run the other way; further: potency means the concentration at half of the fitted maximal effect; on the % scale 0 is the no-effect control and ±100 the full control effect; nearly all actives have a fitted effect of over 30% in size
Target sequence (P63096 whole entry, looked up): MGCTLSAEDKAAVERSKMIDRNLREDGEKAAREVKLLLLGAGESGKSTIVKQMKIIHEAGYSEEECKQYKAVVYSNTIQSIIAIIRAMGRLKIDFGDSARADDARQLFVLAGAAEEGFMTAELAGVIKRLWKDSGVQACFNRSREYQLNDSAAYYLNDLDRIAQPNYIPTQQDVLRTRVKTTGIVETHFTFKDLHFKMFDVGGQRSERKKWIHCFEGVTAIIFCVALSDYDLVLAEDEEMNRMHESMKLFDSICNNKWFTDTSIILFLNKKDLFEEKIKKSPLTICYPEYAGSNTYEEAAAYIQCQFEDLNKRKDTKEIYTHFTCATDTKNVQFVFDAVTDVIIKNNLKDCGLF
PNC inhibitor: blocks assembly of the perinucleolar compartment | PC3M PTB-GFP, PNC prevalence imaging, 16 h; stronger effect = lower value | activity change (PNC), negative = inhibition, % at 10 µM | 140,000 tested, 3.1% active | AID 2417;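 active means readout at or below -70, meaning at least 70% loss of cells showing the perinucleolar compartment, a nuclear body marking cancer cells; inconclusive means readout between -30 and a set limit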;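 further: plate controls were DMSO wells for no effect and camptothecin positive control wells for full effect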
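Read-out is percentage of cells bearing a perinucleolar compartment, from automated 20x imaging of fixed, Hoechst-stained PC3M PTB-GFP cells. Cells were seeded 4 h, then exposed 16 h to compound (23 nl of library stock) in duplicate plates.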
HPGD block: inhibitors of human 15-hydroxyprostaglandin dehydrogenase (HPGD); P15428; purified HPGD, NADH fluorescence kinetic, PGE2 substrate; Potency, µM, without a hit: top-dose activity change, negative = inhibition, most hits filed as inhibitors; 150,000 tested, 4.3% active; active means well fitted inhibition curve with a large enough effect, not every such curve was filed as active; inconclusive means small, poorly fitted or top-dose-only effect, or another doubt; inactive means no such curve, though single readings can be large or run the other way; further: potency means the concentration at half of the fitted maximal effect; on the % scale 0 is the no-effect control and ±100 the full control effect
Target sequence (P15428 whole entry, looked up): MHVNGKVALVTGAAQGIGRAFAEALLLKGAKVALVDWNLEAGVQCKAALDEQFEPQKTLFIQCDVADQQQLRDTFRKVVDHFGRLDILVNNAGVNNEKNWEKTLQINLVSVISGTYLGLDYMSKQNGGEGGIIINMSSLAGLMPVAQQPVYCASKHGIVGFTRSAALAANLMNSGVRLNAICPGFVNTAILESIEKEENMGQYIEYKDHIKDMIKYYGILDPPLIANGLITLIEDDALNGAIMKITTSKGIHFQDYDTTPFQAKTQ
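20 nM HPGD preincubated 15 min at room temperature with compound in 50 mM Tris-HCl pH 8, 0.01% Tween 20. Started with 1 mM NAD+ and 30 uM prostaglandin E2; NADH fluorescence (360/450 nm) read 5 times over 30-s intervals, last minus first.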
An asterisk follows results filed as active; ? = inconclusive; nt = not tested or not shown; [ ] = remark or other dose. Unless noted, the call rests on the fitted dose curve; in most records, active means well fitted curve in the direction sought with a large enough effect; inconclusive means small, poorly fitted or top-dose-only effect, or another doubt; inactive means no such curve, though single readings can be large; an effect the other way counts as inactive or inconclusive.

SMILES	HTT aggregate	HTT cytoprotect	ALDH1A1 inh	GoLoco inh red	PNC inhibitor	HPGD block
CN1CCN(CC(=O)N2c3ccccc3Sc3cc4ccccc4cc32)CC1	nt	7%[10 µM]	-1%[13.5 µM]	3%[14.2 µM]	nt	0%
CC1CCCC/C1=N\NC(=S)Nc1ccccc1 (stereo not drawn)	-10%	-15%	?	11%	nt	nt
Cn1c(C(=O)N2CCCC(C(=O)NCCCSC3CCCCC3)C2)cc2sccc21 (stereo not drawn)	-26%	-75%	1.3µM*	-1%	?	-5%
COc1ccc2c(=O)c3c(=O)n(Cc4ccco4)c(-c4ccc(C)cc4)nc3oc2c1	-7%	19%	?	-3%	8	-8%
Cc1ccc2c(c1)sc1nc(=O)n(-c3ccccc3)c(=O)n12	12%[9.22 µM]	-26%[10 µM]	nt	-6%	nt	nt
Cc1c(C(=O)N2CCN(Cc3ccccc3)CC2)sc2ncnc(N3CCOCC3)c12	-5%	6%[10 µM]	25µM*	8%	40	-20%
Cc1nn(CCc2nn[nH]n2)c2nc(C(F)(F)F)cc(C(F)(F)F)c12	-5%	-9%[4.97 µM]	?	-6%	-84*	?
CN(C)c1ccc(CNC(=O)c2ccc(CNc3c(N4CCCCC4)c(=O)c3=O)cc2)cc1	-8%	-29%	28µM*	-14%	-1	22µM*
COc1cccc(CNC(=O)CCC2CCCN(C(=O)c3cccc4c(C)c(C)[nH]c34)C2)c1 (stereo not drawn)	-1%	5%	28µM*	-10%	nt	nt
O=C(COc1ccc(Br)cc1)c1ccc2c(c1)CCCC2	-27%	-5%	9%	0%	74	-28%
NC(=O)COC(=O)c1cccnc1Nc1ccccc1F	2%	-35%	11µM*	-1%	nt	nt
Cc1ccc(C(=O)CC(=O)c2cc(Cl)ccc2O)cc1	?	7%	-2%	2%	23	28µM*
COC(=O)C1=C(C)N(CCc2cc(OC)c(OC)c(OC)c2)C(=O)N[C@H]1c1ccc(Br)cc1	5%	?	0%	1%	?	-2%
Cc1c(Cl)cccc1Nc1nc(N)nc(CSC(=S)N2CCOCC2)n1	-10%	-44%	-4%	-2%	nt	nt
NCCCCCCNS(=O)(=O)c1ccc2c(Cl)cccc2c1	nt	-54%[1.9 µM]	?	-1%	nt	0%
O=C(CNCCC1=CCCCC1)Nc1ccccc1N1CCCCC1	23%	11%[1.9 µM]	9.5µM*	-37%	-29	?
CCCCNc1c2c3c(cccc3n(C)c1=O)C(=O)c1ccccc1-2	?	10%[10 µM]	1%	14µM*	?	-2%
CCOc1ccc(S(=O)(=O)NN=C2CCN(C(C)=O)CC2)cc1	-6%	-14%	7.9µM*	7%	nt	nt
CCC(C)c1ccc(NC(=S)Nc2ccc(OC)c(OC)c2)cc1 (stereo not drawn)	-5%	15%[10 µM]	28µM*	1%	59	1%
CCCCCCC1=Cc2cc(OC)c(OC)cc2C(C(C(C)=O)C(=O)OCC)O1 (stereo not drawn)	nt	2%[10 µM]	5%[13.5 µM]	nt	nt	nt
COc1ccc(C(=O)NC(=S)Nc2ccc3oc(=O)ccc3c2)cc1OC	4%	4%[10 µM]	5%	-1%	46	2%
CCOC(=O)c1c(C)[nH]c(C(=O)COC(=O)CCC2CCCC2)c1C	9%	4%	2%	-3%	2	-11%
CC1CCCCN1CC(=O)Nc1ccc(N2CCCCCC2)cc1 (stereo not drawn)	-6%[9.22 µM]	-22%[10 µM]	20µM*	-10%	nt	nt
COc1ccccc1-c1nnc2sc(C3CCCCC3)nn12	-15%	-5%	-11%	-5%	-9	28µM*
CC(C)C(NC(=O)C(CC(=O)O)NC(=O)C(CCCCN)NC(=O)C(N)CCCN=C(N)N)C(=O)NC(Cc1ccc(O)cc1)C(=O)O (stereo not drawn)	0%	-11%	nt	nt	nt	nt
SMILES	HTT aggregate	HTT cytoprotect	ALDH1A1 inh	GoLoco inh red	PNC inhibitor	HPGD block
CCCN1C2CCCC1CC(NC(=O)Nc1cccc(C(C)=O)c1)C2 (stereo not drawn)	8%	27%[10 µM]	9%	0%	?	0%
COc1ccc(NC(=O)c2c(NC(=O)CCC(=O)O)sc(-c3ccccc3)c2C)cc1	2%	-1%	8.9µM*	-4%	nt	nt
CC1CCCC(NC(=O)COC(=O)c2cc(S(=O)(=O)N3CCCCC3)ccc2N2CCOCC2)C1C (stereo not drawn)	25%	-13%	10µM*	-10%	26	-8%
COc1ccccc1/C=C/C=N/n1c(C2CCCCC2)n[nH]c1=S	18%	9%[10 µM]	?	2%	5	7.1µM*
CCCCn1c(=NC(=O)c2ccco2)c(C(=O)OCC)cc2c(=O)n3cccc(C)c3nc21	-4%[9.22 µM]	2%[10 µM]	nt	-8%	nt	nt
NC1=C(O)C(=O)[C@H](c2c[nH]c3ccc(OCc4ccccc4)cc23)O1	nt	-20%[10 µM]	-6%[13.5 µM]	0%[14.2 µM]	nt	-7%
CN1/C(=C\C(=O)C[n+]2cccc(C(N)=O)c2)C(C)(C)c2ccccc21	-13%	-52%[10 µM]	7%	10%	nt	nt
Cn1c(SCC(=O)c2ccccc2)nnc1-c1cccc(N)c1	-11%	0%[10 µM]	?	13%	43	-8%
CC(/C=C/c1ccco1)=N\NC(=O)COc1ccc(C)c(C)c1	13%[9.22 µM]	-5%[10 µM]	3.5µM*	80%	nt	nt
Cc1ccccc1OCc1csc(N)n1	3%	-34%	12%	6%	nt	nt
Cc1cc(C(=O)C(=O)O)c(C)n1-c1ccc(Cl)c(Cl)c1	?	-3%[10 µM]	22%	7%	nt	nt
CCOc1cc(/C=N/Nc2cccc(C(=O)O)c2)ccc1OCC(=O)N1CCCCC1	4%	21%	?	-1%	nt	nt
CCCCCCNC(=O)N[C@H](C(=O)NCCC[C@H]1CN2C(=NC[C@H]2C)N1CCC(c1ccccc1)c1ccccc1)C(C)O (stereo partly drawn)	-32%[9.22 µM]	-9%[10 µM]	nt	10µM*	nt	nt
O=C(O)c1cc(=O)c2c(Cl)cc(Cl)cc2[nH]1	nt	27%	-1%	10%	nt	28µM*
O=C(c1cccc(-c2ccc(O)cc2)c1)N1CCOCC1	22%	15%	-5%	5%	18	16µM*
O=C(O)[C@@H]1C[C@@H](C(=O)O)N1	nt	-9%	12%	13%	nt	-11%
CCN(CC)S(=O)(=O)c1ccc(C(=O)/C=C/c2ccc(-c3ccc([N+](=O)[O-])cc3)o2)cc1	15%[9.22 µM]	15%[10 µM]	nt	42%	nt	nt
O=C(c1noc2c1CCc1ccccc1-2)N1CCOCC1	7%	3%[10 µM]	-14%	3%	-14	-23%
N#Cc1cc2c(nc1SCC(=O)Nc1sc3c(c1C#N)CCC3)CCCC2	19%	12%	?	31%	58	-24%
N#CCC1c2ccccc2CCN1C(=O)Nc1ccc(Cl)cc1 (stereo not drawn)	-17%	-9%[10 µM]	-2%	0%	-81*	-3%
COc1ccc(OCCCC(=O)Nc2nncs2)cc1	-13%	-9%[10 µM]	5%	2%	-100*	-12%
CCCN1C(=O)SC(CC(=O)Nc2ccc(Br)cc2)C1=O (stereo not drawn)	5%	0%[10 µM]	?	7%	-17	-3%
CCCNC(=O)OC[C@@H]1O[C@H](CCO/N=C(\C)CCN2CCCCc3nc(C)c(C)cc32)C=C[C@@H]1Oc1ccc(OC)cc1	nt	2%[10 µM]	-8%[13.5 µM]	nt	nt	nt
CC(=O)N1CCC2(CC1)CCN(c1ccccn1)CC2	nt	-6%	?	1%	nt	?
